Data: PubChem BioAssay (Tox21)
Inconclusive results are not listed. Activity calls are given as the source filed them. Unless noted, calls follow the shape of the dose curve; as a rule, active = well fitted curve in the direction sought with a large enough effect in the repeat runs; inconclusive = weak or mixed curves; inactive = no such curve, though single readings can be large; an effect the other way counts as inactive or inconclusive.

Assays:
[1] = A CellTox Green Cytotoxicity Assay to monitor cytotoxicity in HepG2 cells - 8 hour (AID 1224890); also: nearly all actives have a fitted effect of over 45% in size
Outline: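 HepG2, 600 cells/well premixed w/ CellTox Green; 5 h settle, 37 C/5% CO2; pintool cpd add (DMSO); 37 C, 40 h; fluorescence read at 0, 8, 16, 24, 32, 40 h.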

[2] = qHTS assay to identify small molecule antagonists of the androgen receptor (AR) signaling pathway using the MDA cell line in the presence of 0.5 nM R1881 - cell viability counter screen (AID 1259242); also: nearly all actives have a fitted effect of over 45% in size
Outline: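 Live-cell protease fluorescence, CellTiter-Fluor, 30 min at 37C. Cells: MDA-kb2, 3,000/well, preincubated 5 hr. Compounds plus 0.5 nM R1881 final, 16 hr, 37C, 0% CO2.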

[3] = qHTS assay to identify small molecule HDAC inhibitors (AID 1259364); also: potency is read from the fitted curve at half-maximal effect;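 also: wild-type HCT-116 cells with endogenous class I/II HDAC activity; nearly all actives have a fitted effect of over 45% in size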
Outline: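 HCT-116 (wild type), 1,500 cells/well, overnight; compound 2 hr 37C 5% CO2; HDAC-Glo I/II reagent 30 min RT; luminescence readout.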

[4] = qHTS assay to identify small molecule HDAC inhibitors - cell viability counter screen (AID 1259365); also: series mostly up to about 92 µM; nearly all actives have a fitted effect of over 50% in size
Outline: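 After overnight seeding at 1,500 cells per well, wild-type HCT-116 cultures took up compounds in DMSO for 2hr at 37 C. Viable cell content came from luminescence with CellTiter-Glo.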

[5] = qHTS assay to identify small molecule agonists of the sonic hedgehog signaling (Shh) pathway - cell viability counter screen (AID 1259366); also: nearly all actives have a fitted effect of over 50% in size; also: potency is read from the fitted curve at half-maximal effect
Outline: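 Same-well cytotoxicity read. Gli1-Luc reporter 3T3 cells; compounds 24hr, 37C/5% CO2; CellTiter-Fluor fluorescence.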

[6] = qHTS assay to identify small molecule antagonists of the sonic hedgehog signaling (Shh) pathway - cell viability counter screen (AID 1259367); also: nearly all actives have a fitted effect of over 55% in size; also: potency is read from the fitted curve at half-maximal effect
Outline: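 Fluorescence read-out (CellTiter-Fluor, 1 hr at 37C) taken after 23 hr compound treatment of 3T3 Gli1-Luc cells stimulated with conditioned medium. Cells were seeded at 2,000 per well and pre-incubated 4 hr.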

[7] = qHTS assay to identify small molecule agonists of the sonic hedgehog signaling (Shh) pathway (AID 1259368; calls by dose curve;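 also: NIH/3T3-derived 3T3Gli1-Luc cells carrying a stable Gli1-driven firefly luciferase reporter; series mostly up to about 92 µM; nearly all actives have a fitted effect of over 15% in size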)
Outline: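 Read-out: firefly luciferase luminescence from a Gli1 response element reporter stably integrated in NIH/3T3-derived 3T3Gli1-Luc cells, measured 30 min at room temperature after reagent addition. Compound exposure lasted 24 hr at 37 C, 5% CO2.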

[8] = qHTS assay to identify small molecule antagonists of the sonic hedgehog signaling (Shh) pathway (AID 1259369; calls by dose curve; also: nearly all actives have a fitted effect of over 45% in size; also: potency is read from the fitted curve at half-maximal effect)
Outline: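 Luminescence readout: firefly Luc under Gli1 response element in 3T3Gli1-Luc cells (NIH/3T3 clone). Antagonist mode, stimulation by conditioned medium; compound exposure 24hr at 37 C, 5% CO2.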

[9] = target: Estrogen receptor beta (Homo sapiens) (UniProt Q92731); test: qHTS assay to identify small molecule agonists of the estrogen receptor beta (ER-beta) signaling pathway (AID 1259377; active = well fitted activation curve with a large enough effect in the signal ratio in the repeat runs, not every such curve was filed as active; the % refers to the signal ratio)
Outline: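 Read-out: beta-lactamase FRET fluorescence. Cell line: ER-beta-UAS-bla HEK293T in 2% charcoal-stripped FBS. Exposure: 16 hr at 37C. Substrate step: 2 h at room temperature.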

[10] = qHTS assay to identify small molecule agonists of the androgen receptor (AR) signaling pathway in the presence of an antagonist - cell viability counter screen (AID 1259379); also: nearly all actives have a fitted effect of over 25% in size; also: potency is read from the fitted curve at half-maximal effect
Outline: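 Viability counter screen: CellTiter-Fluor fluorescence, measured in the same wells as the luciferase read-out. MDA-kb2 cells, 3,000/well, with nilutamide at 3.0uM final and compounds at 15 concentrations, 16 hr at 37C, 0% CO2.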

[11] = qHTS assay to identify small molecule agonists of the estrogen receptor beta (ER-beta) signaling pathway - cell viability counter screen (AID 1259380); also: nearly all actives have a fitted effect of over 30% in size; also: potency is read from the fitted curve at half-maximal effect
Outline: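 Luminescence read-out (CellTiter-Glo, 30 min, room temp) taken in the same wells as the beta-lactamase reporter assay; ER-beta-UAS-bla HEK293T cells exposed to DMSO-dissolved compounds for 16 hr at 37C in 2% charcoal-stripped FBS medium.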

[12] = qHTS assay to identify small molecule antagonists of the estrogen receptor beta (ER-beta) signaling pathway - cell viability counter screen (AID 1259382); also: series mostly up to about 92 µM; nearly all actives have a fitted effect of over 55% in size
Outline: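 Luminescent ATP read-out (CellTiter-Glo, 30 min, RT) taken in the same wells as the bla reporter assay. HEK293T ER-beta-UAS-bla cells in 2% charcoal-stripped FBS were exposed to compounds with 1nM E2 for 16 hr at 37C.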

[13] = qHTS assay to identify small molecule agonists or antagonists of the thyroid stimulating hormone receptor (TSHR) signaling pathway - wild type cell line counter screen (AID 1259384; calls by dose curve)
Outline: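 Wild-type Hek293 cells, 800/well, 18 h at 37C, then compound with Ro20-1724 for 30 min RT. cAMP by HTRF (cAMP-d2/anti-cAMP cryptate), 1 h RT, fluorescence read. 15 concentrations, triplicates.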

[14] = qHTS assay to identify small molecule phospholipidosis (PLD) inducers (AID 1259344; active = well fitted curve in the direction sought with a large enough effect; an effect the other way counts as inactive or inconclusive)
Outline: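 Read-out is LipidTOX Red fluorescence (ex 595/em 615) imaged in HepG2 cells after 24 h compound exposure at 37 C, with Hoechst nuclear counterstain (ex 352/em 461) allowing per-cell normalisation.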

[15] = target: Estrogen receptor beta (Homo sapiens) (UniProt Q92731); test: qHTS assay to identify small molecule antagonists of the estrogen receptor beta (ER-beta) signaling pathway (AID 1259378; active = well fitted inhibition curve with a large enough effect in the signal ratio in the repeat runs, not every such curve was filed as active; the % refers to the signal ratio; also: potency is read from the fitted curve at half-maximal effect)
Outline: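 ER-beta-UAS-bla HEK293T cells in 2% charcoal-stripped FBS medium treated with compound plus 1nM final 17-beta-estradiol for 16 hr at 37C. Beta-lactamase reporter read by FRET substrate fluorescence after 2 hours at room temperature.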

[16] = qHTS assay to identify small molecule antagonists of the estrogen receptor alpha (ER-alpha) signaling pathway using the BG1 cell line in the presence of 0.1 nM 17-beta-estradiol - cell viability counter screen (AID 1259241); also: nearly all actives have a fitted effect of over 40% in size
Outline: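 Estradiol-stimulated (0.1 nM) VM7Luc4E2 cells exposed to compounds 22 hr; viability measured by fluorescence of cleaved CellTiter-Fluor substrate after 30 min.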

[17] = target: Estrogen receptor (Homo sapiens) (UniProt P03372); test: qHTS assay to identify small molecule antagonists of the estrogen receptor alpha (ER-alpha) signaling pathway using the BG1 cell line in the presence of 0.1 nM 17-beta-estradiol (AID 1259244); also: nearly all actives have a fitted effect of over 50% in size; also: potency is read from the fitted curve at half-maximal effect
Outline: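 Luminescence after ONE-Glo (30 min, room temperature) measured ERE-luciferase activity in VM7Luc4E2 cells treated 22 h with compound and 0.1 nM final 17beta-estradiol as stimulator.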

[18] = target: Estrogen receptor (Homo sapiens) (UniProt P03372); test: qHTS assay to identify small molecule agonists of the estrogen receptor alpha (ER-alpha) signaling pathway in the presence of an antagonist (AID 1259383; calls by dose curve; also: top concentration of the series differs between compounds; nearly all actives have a fitted effect of over 15% in size)
Outline: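 Luciferase luminescence (ONE-Glo, 30min at room temperature) measured in VM7Luc4E2 cells after 22hr compound exposure at 15 concentrations, with 10.0nM ICI-182,780 final present; cells express endogenous ER-alpha and carry four EREs upstream of luciferase.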

[19] = target: Androgen receptor (Homo sapiens) (UniProt P10275); test: qHTS assay to identify small molecule antagonists of the androgen receptor (AR) signaling pathway using the MDA cell line in the presence of 0.5 nM R1881 (AID 1259243); also: nearly all actives have a fitted effect of over 50% in size; also: potency is read from the fitted curve at half-maximal effect
Outline: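 MDA-kb2, MMTV-luc (AR/GR elements); 3,000 cells/well; cpd + 0.5 nM R1881 final; 16 hr 37C, 0% CO2; ONE-Glo 30 min RT; luminescence.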

[20] = target: Androgen receptor (Homo sapiens) (UniProt P10275); test: qHTS assay to identify small molecule agonists of the androgen receptor (AR) signaling pathway in the presence of an antagonist (AID 1259381; calls by dose curve; also: nearly all actives have a fitted effect of over 15% in size)
Outline: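 Luciferase read-out (ONE-Glo, 30min room temperature) in MDA-kb2 MMTV-reporter cells; agonist mode run in presence of AR antagonist nilutamide, 3.0uM final. Compounds tested as 15-point series, 16hr exposure at 37C, 0% CO2.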

Measured: Potency

Estrogen receptor beta (Homo sapiens), sequence (Q92731 whole entry, looked up): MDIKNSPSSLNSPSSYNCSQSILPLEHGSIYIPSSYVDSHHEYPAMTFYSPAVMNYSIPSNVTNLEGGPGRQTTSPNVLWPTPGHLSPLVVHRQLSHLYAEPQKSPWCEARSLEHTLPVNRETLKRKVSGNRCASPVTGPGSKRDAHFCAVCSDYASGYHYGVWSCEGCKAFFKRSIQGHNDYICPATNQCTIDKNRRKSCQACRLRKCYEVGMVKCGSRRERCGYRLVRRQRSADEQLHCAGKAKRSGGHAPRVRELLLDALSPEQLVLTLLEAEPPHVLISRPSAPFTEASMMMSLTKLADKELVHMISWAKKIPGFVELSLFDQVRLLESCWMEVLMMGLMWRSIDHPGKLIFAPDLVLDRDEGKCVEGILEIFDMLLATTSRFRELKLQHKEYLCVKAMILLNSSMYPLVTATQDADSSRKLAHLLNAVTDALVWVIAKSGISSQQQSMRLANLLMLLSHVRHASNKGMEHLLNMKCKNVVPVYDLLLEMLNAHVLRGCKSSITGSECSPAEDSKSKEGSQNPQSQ
Androgen receptor (Homo sapiens), sequence (P10275 whole entry, looked up): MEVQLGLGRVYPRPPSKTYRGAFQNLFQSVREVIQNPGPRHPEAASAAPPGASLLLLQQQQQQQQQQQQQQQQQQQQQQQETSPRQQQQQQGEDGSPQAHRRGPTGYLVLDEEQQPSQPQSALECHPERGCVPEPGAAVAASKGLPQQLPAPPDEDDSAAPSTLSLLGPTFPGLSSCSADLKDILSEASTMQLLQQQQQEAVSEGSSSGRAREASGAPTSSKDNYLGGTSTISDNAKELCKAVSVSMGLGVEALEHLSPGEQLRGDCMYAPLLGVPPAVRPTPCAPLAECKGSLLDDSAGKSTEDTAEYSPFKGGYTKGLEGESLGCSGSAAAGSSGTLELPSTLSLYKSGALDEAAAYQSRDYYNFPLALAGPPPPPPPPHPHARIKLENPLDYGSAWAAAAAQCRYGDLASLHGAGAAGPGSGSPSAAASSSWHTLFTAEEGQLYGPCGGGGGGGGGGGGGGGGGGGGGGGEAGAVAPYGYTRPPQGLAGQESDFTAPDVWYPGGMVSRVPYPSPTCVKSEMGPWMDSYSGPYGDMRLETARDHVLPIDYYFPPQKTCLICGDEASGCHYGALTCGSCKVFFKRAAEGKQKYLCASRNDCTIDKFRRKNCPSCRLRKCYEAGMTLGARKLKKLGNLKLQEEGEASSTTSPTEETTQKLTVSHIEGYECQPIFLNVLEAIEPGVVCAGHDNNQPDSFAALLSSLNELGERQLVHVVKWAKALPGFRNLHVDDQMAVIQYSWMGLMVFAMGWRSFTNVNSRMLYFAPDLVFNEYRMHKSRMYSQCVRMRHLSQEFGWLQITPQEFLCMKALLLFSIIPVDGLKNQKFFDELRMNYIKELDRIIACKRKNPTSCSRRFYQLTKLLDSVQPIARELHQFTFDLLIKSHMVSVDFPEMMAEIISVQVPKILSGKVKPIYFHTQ
Estrogen receptor (Homo sapiens), sequence (P03372 whole entry, looked up): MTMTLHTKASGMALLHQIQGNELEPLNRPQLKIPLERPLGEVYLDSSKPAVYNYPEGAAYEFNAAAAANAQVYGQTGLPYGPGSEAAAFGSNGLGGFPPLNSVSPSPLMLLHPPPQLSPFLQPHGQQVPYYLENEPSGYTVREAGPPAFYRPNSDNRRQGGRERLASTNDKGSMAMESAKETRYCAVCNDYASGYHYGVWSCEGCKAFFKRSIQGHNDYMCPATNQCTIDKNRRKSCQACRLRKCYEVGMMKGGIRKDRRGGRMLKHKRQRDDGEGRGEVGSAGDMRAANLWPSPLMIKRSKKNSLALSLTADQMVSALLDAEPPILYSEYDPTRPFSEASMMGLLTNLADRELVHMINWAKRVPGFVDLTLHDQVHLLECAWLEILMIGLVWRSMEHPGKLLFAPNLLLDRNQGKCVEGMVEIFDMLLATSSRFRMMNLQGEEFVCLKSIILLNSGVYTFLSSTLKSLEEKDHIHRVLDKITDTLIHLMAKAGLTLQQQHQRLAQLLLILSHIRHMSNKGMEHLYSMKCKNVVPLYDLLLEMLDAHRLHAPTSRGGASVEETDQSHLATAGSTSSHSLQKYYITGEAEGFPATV

CC(C)(Cl)[N+](=O)[O-]
not listed: [14] | [15] | [16] | [17] | [18] | [19] | [20]
inactive: all other assays above

O=C1CN=C(c2ccccc2)c2cc(Cl)ccc2N1CC1CC1
active: [8] 51 µM | [15] 28.7 µM
not listed: [13] | [16] | [17] | [18] | [19] | [20]
inactive: all other assays above

C/C=C/C=O
inactive: [1] | [2] | [3] | [4] | [5] | [6] | [7] | [8] | [10] | [12]

NC(=O)CI
active: [3] 54.9 µM
not listed: [1] | [14] | [19] | [20]
inactive: all other assays above

C=CC(=O)OC
not listed: [7] | [14] | [16] | [17] | [18] | [19] | [20]
inactive: all other assays above

CC1CC(CC2CCC(N)C(C)C2)CCC1N (configuration not stated)
inactive: [1] | [19] | [17] | [3] | [4] | [7] | [20] | [12] | [18] | [13]
active: [10] 27.8 µM

CC/C(=N\OC/C=C/Cl)C1=C(O)CC(C2CCOCC2)CC1=O (configuration not stated)
not listed: [7] | [10] | [14] | [16] | [17] | [18] | [19] | [20]
inactive: all other assays above

ClCCCCBr
not listed: [5] | [14] | [16] | [17] | [18] | [19] | [20]
inactive: all other assays above

COP(=S)(OC)Oc1ccc([N+](=O)[O-])cc1Cl
active: [19] 6.86 µM | [10] 48.6 µM
inactive: [1] | [17] | [4] | [7] | [8] | [11] | [20] | [12] | [18] | [13]

O=S1OC[C@@H]2[C@H](CO1)[C@]1(Cl)C(Cl)=C(Cl)[C@@]2(Cl)C1(Cl)Cl (some centres not stated)
active: [19] 48.6 µM
not listed: [1] | [9] | [14] | [15]
inactive: all other assays above

O=C(Nc1ccccc1)Nc1cnns1
inactive: [1] | [2] | [4] | [5] | [6] | [9] | [10] | [12] | [13]
active: [3] 30.6 µM

CCCCC(O)(Cn1cncn1)c1ccc(Cl)cc1Cl (configuration not stated)
active: [19] 54.4 µM | [17] 61.1 µM | [8] 19.3 µM | [15] 48.5 µM | [11] 68.5 µM
not listed: [1] | [5] | [6] | [12] | [14] | [16]
inactive: all other assays above

CNC(C)Cc1ccccc1OC (configuration not stated)
not listed: [1] | [9] | [10] | [15] | [19] | [20]
inactive: all other assays above

Cc1ccccc1CCl
not listed: [7] | [13] | [14] | [16] | [17] | [18] | [19] | [20]
inactive: all other assays above

CCc1ccc(C(=O)NN(C(=O)c2cc(C)cc(C)c2)C(C)(C)C)cc1
active: [5] 2.17 µM | [6] 2.43 µM
not listed: [14] | [15] | [16] | [17] | [19] | [20]
inactive: all other assays above

CC1(C)CCC(Cc2ccc(Cl)cc2)C1(O)Cn1cncn1 (configuration not stated)
active: [17] 61.1 µM | [8] 27.3 µM
inactive: [16] | [2] | [3] | [4] | [5] | [6] | [7] | [18] | [13]

NNC(=O)c1cccnc1
inactive: [1] | [2] | [17] | [4] | [5] | [6] | [7] | [8] | [11] | [12] | [13]

O=[N+]([O-])C(Br)(CO)CO
active: [5] 48.6 µM | [6] 61.1 µM | [8] 34.4 µM
not listed: [1] | [10] | [11] | [18]
inactive: all other assays above

CCOP(O)OCC
not listed: [14] | [16] | [17] | [18] | [19] | [20]
inactive: all other assays above

O=C(O)C(F)(F)C(F)(F)C(F)(F)C(F)(F)C(F)(F)C(F)(F)C(F)(F)C(F)(F)C(F)(F)C(F)(F)F
not listed: [1] | [11] | [13] | [14] | [17] | [18] | [19] | [20]
inactive: all other assays above

CC(=O)c1cc2c(cc1C)C(C)(C)C(C)CC2(C)C (configuration not stated)
active: [11] 61.1 µM
not listed: [1] | [10] | [14] | [15] | [17] | [18] | [19] | [20]
inactive: all other assays above

CS/C(C)=N/OC(=O)N(C)SN(C)C(=O)O/N=C(\C)SC
active: [5] 54.5 µM
not listed: [1] | [2] | [7] | [8] | [10] | [11] | [14] | [15]
inactive: all other assays above

CN1C(=O)NC(=O)C(C)(C2=CCCCC2)C1=O (configuration not stated)
not listed: [16] | [17] | [18] | [19] | [20]
inactive: all other assays above
